± gives the standard deviation.
Columns and labels:
Details in all cases: modulator concentration 10 µM
[1] = system: RAW-Dual (murine macrophage reporter line); experiment: NF-kB reporter (SEAP) activity fold change vs agonist alone; higher = enhanced NF-kB activity
Summary of the method: (§1)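 In 384-well plates holding 50 000 RAW-Dual murine macrophage reporter cells per well, compound at 10 μM final was pre-incubated for 1 hour at 37 °C, after which a PRR agonist was added overnight. Supernatant SEAP read with QUANTI-Blue at 620 nm absorbance reported NF-κB, and Lucia luciferase read with QUANTI-Luc luminescence reported IRF. Fold change values come from dividing each reporter signal by the mean of agonist-only control wells on the same plate, averaged over replicate plates with propagated errors.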

[2] = system: RAW-Dual (murine macrophage reporter line); experiment: IRF reporter (Lucia luciferase) activity fold change vs agonist alone; higher = enhanced IRF activity
Summary of the method: as §1

[3] = system: RAW-Dual (murine macrophage reporter line); experiment: viability score (confluency relative to resting cells, overnight) (fraction); higher = more viable, active = viable (0.7 or more)
Summary of the method: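 RAW-Dual macrophages in 384-well plates were treated overnight with compound at 10 μM final. IncuCyte imaging recorded confluency, and IncuCyte software built two confluency masks across every imaged well. The viability score expresses confluency relative to resting cells and was judged against a cutoff, which a compound met only if both masks exceeded 70% of resting cells.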

[4] = agonist: CpG ODN 1826 0.5 ug/mL

Structure (SMILES) | NF-kB reporter [1, 4] | NF-kB reporter ([1]; agonist: LPS 0.1 ug/mL) | NF-kB reporter ([1]; agonist: MPLA […]) | IRF reporter ([2]; agonist: 3'3'-cGAMP 10 ug/mL) | IRF reporter ([2]; agonist: LPS 0.1 ug/mL) | IRF reporter ([2]; agonist: MPLA […]) | viability score [3]
CCOC(=O)n1ccn(C)c1=S | 1.26 ± 0.21 | 1.04 ± 0.33 | 0.909 ± 0.067 | 0.913 ± 0.03 | 1.18 ± 0.48 | 1.11 ± 0.09 | 0.992 (active)
CS(=O)(=O)c1ccc(C2=C(c3ccccc3)C(=O)OC2)cc1 | 0.962 ± 0.09 | 1.04 ± 0.071 | 0.975 ± 0.042 | 1.05 ± 0.058 | 0.97 ± 0.074 | 0.946 ± 0.084 | 0.997 (active)
O=C1OC(=O)C2C3CCC(O3)C12 (stereo not given) | 1.66 ± 0.13 | 1.45 ± 0.15 | 2.06 ± 0.2 | 1.77 ± 0.076 | 1.65 ± 0.22 | 1.72 ± 0.38 | 0.94 (active)
CC1(C)OC(=O)C(=Cc2ccc(I)o2)C(=O)O1 | 0.595 ± 0.069 | 1.01 ± 0.069 | 0.887 ± 0.17 | 0.589 ± 0.049 | 1.02 ± 0.18 | 0.877 ± 0.26 | 1.01 (active)
Cc1ccc(Sc2c(C)nn(-c3ccccc3)c2OC(=O)C(C)(C)C)cc1 | 0.74 ± 0.07 | 0.87 ± 0.075 | 0.928 ± 0.12 | 0.557 ± 0.031 | 1.08 ± 0.1 | 1.03 ± 0.19 | 0.963 (active)
O=C(O)C=Cc1cccc(NS(=O)(=O)C=Cc2ccccc2)c1 | 1.06 ± 0.094 | 0.968 ± 0.084 | 1.33 ± 0.19 | 0.956 ± 0.07 | 1.29 ± 0.28 | 1.34 ± 0.28 | 1.02 (active)
CN(Cc1cnc2nc(N)nc(N)c2n1)c1ccc(C(=O)N[C@@H](CCC(=O)O)C(=O)O)cc1 | 0.668 ± 0.16 | 0.862 ± 0.28 | 0.764 ± 0.045 | 0.612 ± 0.049 | 1.02 ± 0.35 | 0.993 ± 0.16 | 0.574 (inactive)
Cc1nc2sccn2c(=O)c1CCN1CCC(=C(c2ccc(F)cc2)c2ccc(F)cc2)CC1 | 0.91 ± 0.1 | 1 ± 0.061 | 0.901 ± 0.053 | 0.92 ± 0.056 | 1.12 ± 0.18 | 1.01 ± 0.15 | 1 (active)
CCN(CC)Cc1ccc(Nc2ccnc3cc(Cl)ccc23)cc1O.Cl.Cl | 0.998 ± 0.1 | 0.874 ± 0.065 | 0.908 ± 0.085 | 0.988 ± 0.055 | 1.09 ± 0.19 | 1.04 ± 0.16 | 1.04 (active)
CCOC(=O)C1=C(C)NC(C)=C(C(=O)OC)C1c1cccc([N+](=O)[O-])c1 (stereo not given) | 0.706 ± 0.055 | 0.763 ± 0.088 | 0.859 ± 0.076 | 1.02 ± 0.049 | 1.44 ± 0.098 | 1.37 ± 0.11 | 0.985 (active)
COc1ccc(C2Oc3cc(OC)cc(OC)c3CC2O)cc1 (stereo not given) | 1.01 ± 0.24 | 1.01 ± 0.07 | 1.81 ± 0.81 | 0.881 ± 0.057 | 1.12 ± 0.27 | 1.04 ± 0.1 | 1.01 (active)
COc1cc(-c2nnc(SCc3ccc([N+](=O)[O-])cc3)n2-c2ccccc2)cc(OC)c1OC | 0.986 ± 0.095 | 0.942 ± 0.053 | 0.994 ± 0.074 | 1.07 ± 0.067 | 1.37 ± 0.2 | 0.969 ± 0.06 | 1.01 (active)
Cc1cccc(Oc2ccc(NC(=O)c3ccco3)cc2)c1C | 0.683 ± 0.049 | 0.992 ± 0.12 | 1.12 ± 0.049 | 0.483 ± 0.054 | 0.965 ± 0.085 | 1.44 ± 0.22 | 0.991 (active)
CC1=C(C(=O)OCC2CCCO2)C(c2ccc([N+](=O)[O-])cc2)C2=C(CC(C)(C)CC2=O)N1 (stereo not given) | 1.16 ± 0.19 | 0.887 ± 0.08 | 0.848 ± 0.078 | 0.553 ± 0.02 | 1.04 ± 0.23 | 0.984 ± 0.11 | 0.995 (active)
O=C(NCCc1cn2ccccc2n1)c1ccccc1Br | 0.964 ± 0.069 | 0.943 ± 0.12 | 1.03 ± 0.056 | 1 ± 0.048 | 1.2 ± 0.25 | 1.24 ± 0.32 | 0.975 (active)
O=C(CCCN1CCC(O)(c2ccc(Cl)cc2)CC1)c1ccc(F)cc1 | 0.827 ± 0.13 | 0.893 ± 0.074 | 1.12 ± 0.098 | 1.05 ± 0.071 | 1.36 ± 0.092 | 1.38 ± 0.13 | 1.01 (active)
CCOC(=O)CN1CCOCCOCCN(CC(=O)OCC)CCOCCOCC1 | 0.937 ± 0.078 | 0.971 ± 0.061 | 0.957 ± 0.067 | 0.974 ± 0.052 | 1.23 ± 0.088 | 1.02 ± 0.1 | 1.01 (active)
CCOc1ccccc1OCCCCOc1cccc(C)c1C | 0.984 ± 0.1 | 1.03 ± 0.11 | 0.982 ± 0.061 | 1 ± 0.14 | 1.08 ± 0.13 | 1.1 ± 0.27 | 1 (active)
CCOc1nccn2c(CNC(=O)c3cccnc3)nnc12 | 0.929 ± 0.098 | 1.05 ± 0.084 | 1.11 ± 0.15 | 1.03 ± 0.064 | 1.02 ± 0.19 | 1 ± 0.4 | 0.988 (active)
CCOC(=O)Cc1cc(OC)c(OC)cc1C(C)=NNc1ccccc1 | 0.719 ± 0.056 | 0.831 ± 0.12 | 0.98 ± 0.085 | 0.816 ± 0.055 | 1.13 ± 0.065 | 1.09 ± 0.15 | 1 (active)
CN(C)CCCN1c2ccccc2Sc2ccc(Cl)cc21.Cl | 0.377 ± 0.029 | 0.997 ± 0.096 | 1.87 ± 0.041 | 1.07 ± 0.073 | 1.13 ± 0.1 | 1.37 ± 0.17 | 0.306 (inactive)
Cc1ccc(C)n1-c1ccc(C(=O)OCC(=O)c2ccc([N+](=O)[O-])cc2)cc1 | 0.888 ± 0.071 | 0.845 ± 0.054 | 1.31 ± 0.42 | 0.666 ± 0.044 | 1.1 ± 0.064 | 1.01 ± 0.14 | 0.976 (active)
O=C(O)c1nn(-c2ccccc2)c(=O)c2ccccc12 | 1.12 ± 0.13 | 1.1 ± 0.099 | 1.03 ± 0.027 | 0.955 ± 0.034 | 0.953 ± 0.086 | 0.953 ± 0.26 | 1 (active)
c1cn2cc(-c3ccc4cn[nH]c4c3)nc(Nc3ccc(N4CCOCC4)cc3)c2n1 | 0.99 ± 0.24 | 0.759 ± 0.06 | 1.25 ± 0.12 | 0.24 ± 0.015 | 0.897 ± 0.12 | 1.1 ± 0.26 | 0.978 (active)
CCC(=O)c1c(O)cc(O)cc1O | 1.03 ± 0.083 | 1.1 ± 0.055 | 1.04 ± 0.055 | 0.922 ± 0.056 | 0.946 ± 0.081 | 0.84 ± 0.071 | 0.999 (active)

Reference: the supplement of paper PMC10646978
